SENP6 inh = SENP6 protease inhibition; inhibition, % at 10 µM; Q9GZR1; hit rate 1.8% among 330,000; AID 2599; Recombinant SENP6 catalytic domain, aminoluciferin luminescence;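 active means inhibition above about 50% at the single tested dose, limit read from the data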
PPC-1+TRAIL kill = PPC-1 cancer cell killing with TRAIL present; PPC-1 cells + TRAIL, ATPLite viability luminescence; cell killing (% activity), % at 4 µM or 5 µM; hit rate 0.41% among 220,000; AID 1443;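 active means cell killing above 50% in the first pass at 4 µM, then a duplicate retest at 5 µM averaging 50% or more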
SENP8 block-1 = inhibitors of human SENP8 protease; AID 2540; Q96LD8; inhibition, % at 10 µM; hit rate 1.2% among 330,000; purified SENP8, Z-RLRGG-aminoluciferin cleavage, luminescence; in the data active means inhibition above about 50%
Target sequence (Q96LD8 whole entry, looked up): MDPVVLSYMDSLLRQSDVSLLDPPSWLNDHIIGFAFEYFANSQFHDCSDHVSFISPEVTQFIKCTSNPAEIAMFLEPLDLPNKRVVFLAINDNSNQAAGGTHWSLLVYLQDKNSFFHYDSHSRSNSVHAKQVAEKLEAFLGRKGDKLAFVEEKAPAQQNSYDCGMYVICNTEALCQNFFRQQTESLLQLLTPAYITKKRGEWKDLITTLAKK
SENP8 block-2 = blocks human SENP8 cleavage of Nedd8 substrate | hit rate 0.64% among 360,000 | inhibition, % at 20 µM | recombinant SENP8, Nedd8 substrate fluorescence; in the data active means inhibition mostly above about 40%, no sharp cut-off; inactive means mostly below about 27%
SENP7 inh = SENP7 protease inhibition; Q9BQF6; hit rate 1.5% among 330,000; inhibition, % at 5 µM; recombinant SENP7, Z-RLRGG-aminoluciferin luminescence, 40 min; AID 434973;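 active means inhibition above about 50% at the single test dose, limit read from the data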
Target sequence (Q9BQF6 706-1050 limits assumed): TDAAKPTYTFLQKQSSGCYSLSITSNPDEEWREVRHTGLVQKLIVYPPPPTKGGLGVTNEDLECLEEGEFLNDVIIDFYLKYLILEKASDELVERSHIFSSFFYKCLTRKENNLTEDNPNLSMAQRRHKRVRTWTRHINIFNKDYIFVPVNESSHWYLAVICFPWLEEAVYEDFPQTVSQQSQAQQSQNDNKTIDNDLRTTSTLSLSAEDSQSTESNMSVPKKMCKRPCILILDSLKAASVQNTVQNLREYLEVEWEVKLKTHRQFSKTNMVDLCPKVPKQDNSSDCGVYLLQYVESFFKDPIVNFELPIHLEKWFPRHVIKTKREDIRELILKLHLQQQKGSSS
TRAIL sens C8 = caspase-8 TRAIL sensitization | NB7+C8 cells + TRAIL, ATPlite viability luminescence | inhibition (viability loss, TRAIL sensitization), % at 10 µM | hit rate 1% among 360,000 | AID 624354;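 active means compounds causing at least 50% loss of cell viability in the single-dose screen, relative to plate controls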
Of the large screens only hits and unclear results are named; the others gave an inactive call. Compounds with a hit are over-represented: about 3% of the library has one in this group of screens.

Cc1ccccc1Nc1nc(-c2sc(NC(=O)c3ccccc3)nc2C)cs1	SENP6 inh 80, SENP8 block-1 61, SENP7 inh 61 (no result: SENP8 block-2, TRAIL sens C8)
C(=NN1CCCCCC1)c1ccc2ccccc2n1	TRAIL sens C8 90 (no result: SENP6 inh, PPC-1+TRAIL kill, SENP8 block-1, SENP7 inh)
C=CCn1c(C)cc(C(=O)COC(=O)[C@@H](NC(=O)c2ccccc2Cl)C(C)C)c1C	PPC-1+TRAIL kill 77, TRAIL sens C8 85
CC1(C)Cc2c(sc(NC(=O)COc3cccc4ccccc34)c2C#N)C(C)(C)N1	TRAIL sens C8 85
CCN(CC)CCNc1cc(C)nc2c1C(=O)C(=O)C=C2N1CCCCC1	SENP8 block-2 56 (no result: PPC-1+TRAIL kill)
CC1CCc2nc(NC(=O)CN3CCN(Cc4ccc5c(c4)OCO5)CC3)sc2C1 (stereo not given)	none
COC(=O)c1cc(NS(=O)(=O)c2ccc(N3CCOCC3)c(N)c2)cc(C(=O)OC)c1	none
CCOc1ccc(C(=O)Nc2cccc(NC(=O)c3cccs3)c2)cc1[N+](=O)[O-]	none (no result: SENP6 inh, SENP8 block-1, SENP7 inh)
COc1ccc2oc(C(=O)OCC(=O)NCCc3ccccc3)c(C)c2c1	none (no result: PPC-1+TRAIL kill)
O=[N+]([O-])c1ccc(O)c(/C=N/n2cnc3ccccc32)c1	SENP6 inh 76, SENP8 block-1 56
Oc1ccccc1O	none (no result: PPC-1+TRAIL kill)
O=C(O)c1ccc2ncsc2c1	none
COc1ccc([N+](=O)[O-])cc1NCC(=O)Nc1cc(S(=O)(=O)N2CCCCC2)ccc1C	none (no result: PPC-1+TRAIL kill)
Cn1c(N=NC(=O)c2ccccc2)c(O)c2ccccc21	SENP6 inh 69.8, TRAIL sens C8 60.4
O=C(c1ccco1)N1CCN(CCCCN2C(=O)c3ccccc3C2=O)CC1	none
CC(C)c1ccc2[nH]c(O)c(N=NC(=O)c3cccc(S(=O)(=O)Nc4cccc(Cl)c4)c3)c2c1	TRAIL sens C8 50.0
CCN(CC)C(=O)c1ccc(/C=C/c2c[nH]c3ccccc23)[n+](C)c1	none
CC(=O)N(c1ccccc1)C1CCCC1	none
O=C(NC1CC1)c1ccc(-c2cnc3cccnn23)cc1	none (no result: SENP6 inh, PPC-1+TRAIL kill, SENP8 block-1, SENP7 inh)
COc1ccc(CN(CCC(c2ccccc2)c2ccc(OC(C)C)cc2)C(=O)CCl)cc1OC (stereo not given)	TRAIL sens C8 96
CCN(CC)CCC(=O)N1C/C(=C/c2ccccc2)C(=O)/C(=C\c2ccccc2)C1	TRAIL sens C8 93 (no result: SENP6 inh, PPC-1+TRAIL kill, SENP8 block-1, SENP7 inh)
CCn1cnc2cc(NCc3ccc(OC)cc3)ccc21	none
COc1cc2nc(N3CCN(c4cc(C)ccc4C)CC3)nc(N)c2cc1OC	TRAIL sens C8 57 (no result: PPC-1+TRAIL kill)
CCN1/C(=C/c2cccc[n+]2C)Sc2ccc(OC)cc21	TRAIL sens C8 54 (no result: PPC-1+TRAIL kill)
Nc1cccc(C(=O)Nc2ccc3nc(-c4cccnc4)[nH]c3c2)c1	none
O=C(Nc1ncccc1Cl)c1ccc2c(c1)OCCO2	none
O=C(Nc1nnc(-c2ccccn2)o1)c1ccc(Br)cc1	SENP6 inh 77, SENP8 block-1 57, SENP7 inh 63
C/C(=N\NC(=O)c1ccc(Cl)cc1)c1ccc(Br)s1	none
CCOc1ccc(CCNC(=O)c2cccc(NC3=NC4CS(=O)(=O)CC4S3)c2)cc1 (stereo not given)	none (no result: PPC-1+TRAIL kill)
C=CC(=O)Nc1ccc(Nc2nc(NC3CCC(N(C)C)CC3)nc3c2ncn3C(C)C)cc1 (stereo not given)	TRAIL sens C8 72.9 (no result: PPC-1+TRAIL kill)
CCOC(=O)N1CCC(Nc2c(NCCCOC)c(=O)c2=O)CC1	none
CCCCn1c(NC(=O)c2ccco2)c(S(=O)(=O)c2ccc(C)cc2)c2nc3ccccc3nc21	none (no result: SENP6 inh, SENP8 block-1, SENP7 inh)
Oc1ccc(N=Nc2ccc3c(c2)OCCO3)c2cccnc12	SENP8 block-2 40.0
COc1cccc(NC(=O)c2nc(S(C)(=O)=O)ncc2Cl)c1	TRAIL sens C8 66 (no result: PPC-1+TRAIL kill)
C#CCOCCOCCOCCNc1nc(N2CCN(C(=O)CCCCCCCCCCNC(=O)Cn3cc(C[C@@H](C)O)nn3)CC2)nc(N2CCN(C(=O)CCCCCCCCCCNC(=O)[C@@H]([C@H](C)CC)n3cc(CCCCCN)nn3)CC2)n1	TRAIL sens C8 93 (no result: PPC-1+TRAIL kill)
CCCCn1c(=NC(=O)c2ccco2)c(C(=O)OCC)cc2c(=O)n3cccc(C)c3nc21	none
O=C(CCN1C(=O)c2ccccc2S1(=O)=O)Nc1ccc(F)c(F)c1F	none (no result: PPC-1+TRAIL kill)
O=P1(O)Cc2ccccc2-c2ccccc21	none (no result: SENP6 inh, PPC-1+TRAIL kill, SENP8 block-1, SENP7 inh)
CCOc1cc(/C=C/c2cc(C(=O)O)c3ccccc3n2)ccc1O	none
CC(=O)c1ccc(N/C=C/C(=O)c2ccc(Br)cc2)cc1	none (no result: PPC-1+TRAIL kill)
CCCCCCn1c(O)c(/C=C2\C=NN=C2c2ccccc2)sc1=S	SENP8 block-2 42
NC(=O)c1ccsc1NC(=O)c1coc2ccccc2c1=O	SENP6 inh 83, SENP8 block-1 66, SENP7 inh 79, TRAIL sens C8 52
Cc1[nH]n(-c2ccc([N+](=O)[O-])cc2)c(=O)c1C=NCC1CCCO1 (stereo not given)	none
C=CCn1c(O)c(N=NC(=S)Nc2cccc(C)c2)c2ccccc21	SENP8 block-2 42
Cc1[nH]n(-c2ccccc2)c(=O)c1C(c1ccc(C(=O)O)cc1)c1c(C)[nH]n(-c2ccccc2)c1=O	SENP8 block-2 71
O=C(Cc1csc(NC(=O)Nc2ccc(Cl)cc2)n1)NCc1ccccn1	TRAIL sens C8 54 (no result: PPC-1+TRAIL kill)
COc1cccc(-c2ccc(SCC(=O)NC3CCCCC3)nn2)c1	none (no result: PPC-1+TRAIL kill)
O=C(OCC(=O)N1N=C(c2ccc(Cl)cc2)CC1c1ccco1)c1cncc(Br)c1 (stereo not given)	none (no result: PPC-1+TRAIL kill)
CCOC(=O)c1ccc(N/C=C\C(=O)c2cccc(OC)c2)cc1	SENP8 block-1 66, SENP7 inh 86
COC(=O)c1c(NC(=O)c2ccc(OC(C)C)cc2)sc2c1CC(C)(C)NC2(C)C	TRAIL sens C8 72
CC1(C)SC2c3ccccc3C(=O)N2[C@@H]1C(=O)O (stereo not given in full)	none (no result: PPC-1+TRAIL kill)
Cc1ccccc1-c1cc2nc(-c3ccc([N+](=O)[O-])cc3)cc(=O)n2[nH]1	none
CCOc1ccc2oc(C(=O)Nc3ccc(C)cn3)c(C)c2c1	none (no result: SENP6 inh, PPC-1+TRAIL kill, SENP8 block-1, SENP7 inh)
Cc1onc(-c2c(Cl)cccc2Cl)c1C(=O)N=C(N)N1CCCC1	none
Cn1c(=O)n(Cc2ccc(F)cc2)c(=O)c2c1nc1n2CCCN1C1CCCCC1	none
CCN(CC)C(=O)c1cccc(-c2csc(C(C)(O)c3cccc(F)c3)n2)c1 (stereo not given)	none (no result: SENP6 inh, PPC-1+TRAIL kill, SENP8 block-1, SENP7 inh)
CCOC(=O)c1c(C)nc2ccc(Cl)cc2c1-c1ccccc1	none
C=CCNC(=O)c1c(CSc2ccc(Cl)cc2)noc1C(=O)NCc1ccccc1	none (no result: PPC-1+TRAIL kill)
O=C(O)CCCNc1cc(N2CCN(C(=O)c3ccco3)CC2)c2noc3c2c1C(=O)c1ccccc1-3	SENP8 block-2 77 (no result: PPC-1+TRAIL kill)
CC1CCCN(C2=C(NS(=O)(=O)c3ccc(Cl)cc3)C(=O)c3ccccc3C2=O)C1 (stereo not given)	SENP8 block-2 60

Bioassay records as filed in PubChem BioAssay.
